ELG1 genotoxic – inducers of genotoxicity in HEK293T ELG1-luciferase cells. AID 504466. 330,000 tested, 1.3% active. HEK293T ELG1-luciferase reporter, luminescence, 16 h. Potency, µM (top dose mostly 46 µM), for inactives: top-dose activity change, positive = activation, actives largely listed as activators; note: % of control where 0% means no effect; nearly all actives have a fitted effect of over 60% in size
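Step 1: seed 2,000 HEK293T ELG1-luciferase cells per well. Step 2: add compound or DMSO, incubate 16 hr at 37 °C. Step 3: ONE-Glo, 30 min at room temperature, read luminescence.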
Rab9 promoter act – activators of Rab9 promoter; Potency, µM (series often up to 9.22 µM), for the others: at the highest dose activation, negative = inhibition, usual class: activators; 320,000 tested, 2.8% active; Huh7 Rab9 promoter-luciferase reporter, luminescence, 24 h; AID 485297; note: % of control where 0% means no effect; nearly all actives have a fitted effect of over 60% in size
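Promoter activation is measured as luciferase luminescence in Huh7 cells stably transfected with a Rab9 promoter–luciferase construct, following 24 h compound exposure at 37 °C and 10 min reagent incubation at ambient temperature.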
NPC1 prom act – activators of NPC1 promoter | Huh7 NPC1 promoter luciferase reporter, 24 h | Potency, µM (doses to about 9.22 µM), without a hit: at the top dose activation, most hits filed as activators | 320,000 tested, 2.4% active | AID 485313; note: % of control where 0% means no effect; nearly all actives have a fitted effect of over 60% in size
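Luminescence from an NPC1 promoter-driven luciferase reporter in stably transfected Huh7 cells was measured after 24 h compound treatment at 37 °C, followed by 10 min ambient incubation with luciferase detection reagent.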
SMN2 splice up – SMN2 splice variant enhancement; HEK293 SMN2-luciferase splicing reporter, luminescence, 30-36 h; Potency, µM (series often up to 46.1 µM), for the others: at the top dose activity change, positive = activation, actives largely listed as activators; 210,000 tested, 2.8% active; note: % of control where 0% means no effect; nearly all actives have a fitted effect of over 55% in size
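HEK293 cells carry an SMN2 […]–luciferase reporter in which exon 7 inclusion puts luciferase in frame. Cells were plated 10-12 h before compound addition, then incubated 30-36 h at 37C. ONE-Glo luminescence was read; sodium butyrate at 4.5 mM final served as control.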
ELG1 repair inh – blocks ELG1-dependent DNA repair in HEK293T cells | HEK293T ELG1-luciferase reporter, luminescence, 16 h; DNA damage induced by 5-fluorouridine | Potency, µM (doses to about 46.1 µM), for the others: at the top dose activity change, negative = inhibition, actives largely listed as inhibitors | 330,000 tested, 2.3% active | AID 504467; note: % is set by controls: 0 for no effect and ±100 for the full control effect; nearly all actives have a fitted effect of over 55% in size
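Cells (2,000 per well) received 5-fluorouridine plus test compound or DMSO and were incubated 16 hr at 37 °C, 5% CO2. Luciferase activity was read by luminescence 30 min after ONE-Glo addition; signal suppression marked inhibition of damage-induced ELG1 function.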
FLuc modulator – inhibits or activates purified firefly luciferase, miR-21 counter-screen; P08659; 360,000 tested, 6.9% active; AID 588342; purified FLuc, Km substrates, luminescence inhibition; Potency, µM (top dose mostly 57.5 µM), without a hit: at the highest dose activity change, negative = inhibition, actives largely listed as inhibitors;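 note: plate controls were vehicle for no effect and reference inhibitor for full effect; nearly all actives have a fitted effect of over 55% in size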
Target sequence (P08659 whole entry, looked up): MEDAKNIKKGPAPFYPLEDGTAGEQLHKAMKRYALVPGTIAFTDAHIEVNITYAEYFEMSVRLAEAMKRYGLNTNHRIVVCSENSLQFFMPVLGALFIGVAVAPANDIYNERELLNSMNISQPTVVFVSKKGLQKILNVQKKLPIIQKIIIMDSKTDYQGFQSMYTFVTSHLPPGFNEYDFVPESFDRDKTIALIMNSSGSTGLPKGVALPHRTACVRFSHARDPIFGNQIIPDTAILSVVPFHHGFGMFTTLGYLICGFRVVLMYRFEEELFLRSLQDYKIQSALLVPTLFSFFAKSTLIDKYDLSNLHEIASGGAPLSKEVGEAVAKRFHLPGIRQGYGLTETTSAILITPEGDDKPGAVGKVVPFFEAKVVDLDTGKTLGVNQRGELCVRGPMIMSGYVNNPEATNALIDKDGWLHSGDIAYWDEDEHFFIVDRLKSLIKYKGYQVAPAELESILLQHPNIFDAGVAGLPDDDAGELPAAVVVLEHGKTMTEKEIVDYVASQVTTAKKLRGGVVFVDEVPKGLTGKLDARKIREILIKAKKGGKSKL
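Biochemical qHTS of compounds, final roughly 60 µM downward over six points, against 10 nM purified firefly luciferase using Km concentrations of substrates (10 uM D-luciferin, 10 uM ATP) in Tris acetate pH 7.5 buffer; luminescence output.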
The depositor's hits bear a star. Rows were chosen to be rich in hits. Some 9.3% of all compounds tested hit in one or more screens of this group. Calls come from the whole dose curve; as a rule, active = well fitted curve in the direction sought with a large enough effect; inconclusive = small, poorly fitted or top-dose-only effect, or another doubt; inactive = no such curve, though single readings can be large; an effect the other way counts as inactive or inconclusive. Potency is the fitted concentration of half-maximal effect.

For Cc1ccccc1NC(=O)CSc1nnc(-c2ccccn2)o1 the results were ELG1 genotoxic 7.8%, Rab9 promoter act inconclusive, NPC1 prom act 29.2%, ELG1 repair inh 0.0% and FLuc modulator -4.2%.
Screening CCOc1cc(N2CCOCC2)c(OCC)cc1NC(=O)c1cccc(S(=O)(=O)N2CCOCC2)c1 returned ELG1 genotoxic -3.5% and ELG1 repair inh 16.4µM*.
Screening Cc1sc(NC(=O)CSc2nnc(C(C)C)n2C)c(C#N)c1C returned ELG1 genotoxic 9.9%, Rab9 promoter act 1.8%, NPC1 prom act 1.6%, SMN2 splice up -29.7%, ELG1 repair inh -9.9% and FLuc modulator 2.8%.
`COc1cc(OC)c(N(C)S(=O)(=O)c2cccc(C(=O)OCC(=O)c3c[nH]c4ccccc34)c2)cc1Cl` gave ELG1 genotoxic -9.4%, Rab9 promoter act -7.7%, NPC1 prom act -3.0%, SMN2 splice up -66.3%, ELG1 repair inh 20.6µM* and FLuc modulator -2.7%.
Screening Cc1cccc(C(=O)Nc2ccccc2C(=O)OCC(=O)Nc2ccc(C#N)cc2)c1 returned ELG1 genotoxic inconclusive, Rab9 promoter act 12.8%, NPC1 prom act 11.0%, SMN2 splice up 15.8µM*, ELG1 repair inh inconclusive and FLuc modulator inconclusive.
Screening C/C(=N\NC(=O)c1c(C)nc2ccccn12)c1cccc([N+](=O)[O-])c1 returned ELG1 genotoxic -10.8%, Rab9 promoter act 14.1%, NPC1 prom act -2.9%, SMN2 splice up -18.3%, ELG1 repair inh inconclusive and FLuc modulator 2.7%.
O=C(/C=C/c1cccc([N+](=O)[O-])c1)Nc1ccccn1 was read as ELG1 genotoxic 15.9%, Rab9 promoter act 2.82µM*, NPC1 prom act inconclusive, SMN2 splice up 26.8%, ELG1 repair inh inconclusive and FLuc modulator -1.2%.
COC(=O)c1ccc(/C=N/Nc2nc(-c3ccccc3)cs2)cc1 was read as ELG1 genotoxic 6.0%, Rab9 promoter act 20.0%, NPC1 prom act 12.1%, ELG1 repair inh 6.5% and FLuc modulator -2.4%.
Screening Nc1ccc(C(=O)N2N=C(c3ccccc3)CC2(O)C(F)(F)F)cc1 (configuration not stated) returned ELG1 genotoxic 0.1%, Rab9 promoter act 2.4%, NPC1 prom act 14.5%, ELG1 repair inh -0.6% and FLuc modulator 12µM*.
`Cc1[nH]n(-c2ccccc2)c(=O)c1N=Nc1cccc([N+](=O)[O-])c1` gave ELG1 genotoxic -0.2%, Rab9 promoter act 19.4%, NPC1 prom act 26.8%, ELG1 repair inh 8.7% and FLuc modulator 13.5µM*.
O=C(Nc1ccc2nc(-c3ccccc3)oc2c1)c1ccco1 was read as ELG1 genotoxic inconclusive, Rab9 promoter act 3.16µM*, NPC1 prom act inconclusive, SMN2 splice up inconclusive, ELG1 repair inh inconclusive and FLuc modulator 21.3µM*.
O=C(c1cc(-c2ccccn2)nc2c(Cl)cccc12)N1CCN(S(=O)(=O)c2ccccc2)CC1 was read as ELG1 genotoxic -4.7%, Rab9 promoter act 1.2%, NPC1 prom act 0.5%, SMN2 splice up -3.0%, ELG1 repair inh 18.4µM* and FLuc modulator -5.0%.
CCN(CC)C(=O)c1ccc(C(=O)Nc2ccc(F)cc2)cc1 was read as ELG1 genotoxic inconclusive, Rab9 promoter act inconclusive, NPC1 prom act 17.3%, ELG1 repair inh inconclusive and FLuc modulator inconclusive.
`COc1cc(/C=N/NC(=O)C[n+]2ccccc2)cc(OC)c1OC` gave ELG1 genotoxic 3.2%, Rab9 promoter act -6.7%, NPC1 prom act -4.7%, SMN2 splice up 5.6%, ELG1 repair inh 0.1% and FLuc modulator 2.4%.
For Cc1c(C(=O)Nc2ccc(Cl)cn2)oc2ccccc12 the results were ELG1 genotoxic inconclusive, Rab9 promoter act 20.7%, NPC1 prom act 27.9%, SMN2 splice up inconclusive, ELG1 repair inh inconclusive and FLuc modulator -6.5%.
